# A selection: hits, their analogues and other compounds. The true share with any hit is near 19%.
# HT1080 IDH1KD tx – qHTS for induction of synthetic lethality in tumor cells producing 2HG: qHTS for the HT-1080-IDH1KD cell line; 360,000 compounds, 2% hits; AID 686971, 2013; Potency, µM (series often up to 46.1 µM), without a hit: at the highest dose activity, negative = toxicity, hits mostly cytotoxic; HT-1080 IDH1 knockdown viability, ATP luminescence, 48 h;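 note: potency is the fitted concentration of half-maximal effect; 0% = DMSO wells and -100% = cell-free medium wells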
#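 CellTiter-Glo luminescence after 48 h compound exposure at 37 degrees C of IDH1-knockdown HT-1080 cells in 5% FBS RPMI. %Activity scaled between DMSO wells and cell-free media wells, with curves fitted and assigned curve classes.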
# TDP1 cell noCPT – qHTS for Inhibitors of human tyrosyl-DNA phosphodiesterase 1 (TDP1): qHTS in cells in absence of CPT; DT40 Tdp1-/- hTDP1 cells, no CPT, ATP luminescence, 48 h; Potency, µM (top dose mostly 46.2 µM), without a hit: at the top dose activity change, negative = growth inhibition, hits mostly inhibitors; 420,000 compounds, 15% hits; AID 686978, 2013; note: potency is the fitted concentration of half-maximal effect; nearly all actives have a fitted effect of over 55% in size
#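 Growth kinetics read by CellTiter-Glo luminescence after ≥48 hr at 37 °C. Cells: DT40 Tdp1-/- stably carrying human TDP1, 400 per well, compound exposure in the absence of CPT (DMSO vehicle).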
# IL-1B inflam inh – qHTS for Inhibitors of Inflammasome Signaling: IL-1-beta AlphaLISA Primary Screen. THP-1 LPS/ATP IL-1B secretion, AlphaLISA, 16 h; active compounds read low. activity change, % at 57.5 µM. 360,000 compounds, 4.7% hits; in the data active = activity change below about -50%; inconclusive = mostly about -30% to -49%
#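 THP-1 cells pretreated 1 hr with compounds (up to 57.5 uM final), then stimulated with LPS (250 ng/mL final) plus ATP (1.25 mM final); secreted IL-1B measured by AlphaLISA after 16 hr, decreased signal indicating inhibition.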
# TDP1 cell CPT – qHTS for Inhibitors of human tyrosyl-DNA phosphodiesterase 1 (TDP1): qHTS in cells in presence of CPT; 420,000 compounds, 12% hits; Potency, µM (series often up to 46.2 µM), for inactives: top-dose activity change, negative = growth inhibition, most hits filed as inhibitors; chicken DT40 Tdp1-/-;hTDP1 cells + 20 nM CPT, ATP luminescence, 48 h; note: potency is the fitted concentration of half-maximal effect; nearly all actives have a fitted effect of over 55% in size
#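 Cell growth measured by CellTiter-Glo luminescence after a minimum 48 h, 37 C compound exposure with 20 nM CPT in Tdp1-knockout DT40 cells stably expressing hTDP1, seeded 400/well; qHTS titration format.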
# HT1080-NT tox – qHTS for induction of synthetic lethality in tumor cells producing 2HG: qHTS for the HT-1080-NT fibrosarcoma cell line; AID 686970, 2013; HT-1080-NT fibrosarcoma viability, CellTiter-Glo ATP luminescence, 48 h; 360,000 compounds, 1.6% hits; Potency, µM (titrated, usually from 46.1 µM), for inactives: top-dose activity, negative = less viability, actives largely listed as cytotoxic;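 note: NT is the 2HG producing partner of a matched IDH1 knockdown line; potency is the fitted concentration of half-maximal effect; 0% = DMSO-treated cells and -100% = media-only wells without cells; nearly all actives have a fitted effect of over 55% in size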
#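 Compounds were tested in concentration-response format on HT-1080-NT cells for 48 hours at 37 degrees C. Cell viability came from CellTiter-Glo luminescence; curves were classified by r2, response magnitude and activity.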
# ELG1 DNA repair – qHTS screen for small molecules that inhibit ELG1-dependent DNA repair in human embryonic kidney (HEK293T) cells expressing luciferase-tagged ELG1. HEK293T ELG1-luciferase reporter, luminescence, 16 h; DNA damage induced by 5-fluorouridine. Potency, µM (top dose mostly 46.1 µM), without a hit: top-dose activity change, negative = inhibition, hits mostly inhibitors. 330,000 compounds, 2.3% hits. AID 504467, 2011; note: potency is the fitted concentration of half-maximal effect; nearly all actives have a fitted effect of over 55% in size
#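 Cells (2,000 per well) received 5-fluorouridine plus test compound or DMSO and were incubated 16 hr at 37 °C, 5% CO2. Luciferase activity was read by luminescence 30 min after ONE-Glo addition; signal suppression marked inhibition of damage-induced ELG1 function.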
# An asterisk follows results filed as active; i = inactive; u = inconclusive; x = no result shown; [ ] = another dose, or the depositor's remark. Unless noted, calls come from the whole dose curve; as a rule, active = well fitted curve in the direction sought with a large enough effect; inconclusive = small, poorly fitted or top-dose-only effect, or another doubt; inactive = no such curve, though single readings can be large; an effect the other way counts as inactive or inconclusive. Unless noted, % is set by controls: 0 for no effect and ±100 for the full control effect.
SMILES,HT1080 IDH1KD tx,TDP1 cell noCPT,IL-1B inflam inh,TDP1 cell CPT,HT1080-NT tox,ELG1 DNA repair
CCOc1ccc(S(=O)(=O)N(CC(=O)NCc2cccnc2)c2ccc(C)cc2)cc1,-6.5%,u,-7.3,u,-1.7%,0.0%
Cc1ccn2c(Nc3ccc4c(c3)OCO4)c(-c3ccc(O)cc3)nc2c1,-1.8%,u,-26.5,23.1µM*,-2.2%,19.5%
COc1ccccc1CNC(=O)c1ccccc1NC(=O)C1=C(C)OCCS1,-17.2%,u,u,20.6µM*,-4.3%,u
Cc1ccc2nc3c(c(N)c2c1)CCN3c1ccccc1,-22.5%,18.4µM*,-77.4*,16.4µM*,-25.4%,10.9%
O=C(Cn1c(=O)n(-c2ccccc2)c(=O)c2ccc(C(=O)NCc3ccc4c(c3)OCO4)cc21)Nc1ccc(Br)cc1F,x,14.6µM*,x,u,x,x
O=C(CSc1nc2c(c(=O)[nH]1)CCC2)Nc1cccc(O)c1,x,-18.3%,x,-25.7%,x,x
Cc1ccc(Nc2cc(C)nc(-n3nc(C)cc3C)n2)cc1,x,3.66µM*,x,3.26µM*,x,x
CC(=O)Nc1ccccc1OCc1cc(=O)n2c(C)csc2n1,x,u,x,-17.1%,x,x
Cc1cc(S(=O)(=O)Nc2ccc(C(=O)NCC(c3ccco3)N3CCCCC3)cc2)ccc1F (centres undefined),0.6%,-24.0%,-11.7,-9.2%,0.0%,0.2%
O=C(Nc1nc2cc3c(cc2s1)OCCO3)c1ccco1,u,16.4µM*,u,11.6µM*,u,u
O=C(c1ccc(N2C(=O)C3C4CC(C(Br)C4Br)C3C2=O)cc1)N1CCCCC1 (centres undefined),21.3%,-4.9%,i,8.8%,1.5%,-1.8%
CCc1ccc(/C=C2\SC(=S)N(CCC(=O)N3CCN(C)CC3)C2=O)cc1,0.8%,u,-6.7,-21.0%,-3.6%,11.6%
CCOC(=O)N1CCN(S(=O)(=O)c2cc(-c3nn4c(C)nnc4c4ccccc34)ccc2C)CC1,8.1%,25.9µM*,19.5,u,6.9%,12.1%
COc1ccc(OC)c(S(=O)(=O)Oc2ccc(N)c3ccccc23)c1,-16.0%,23.1µM*,17.5,u,-18.1%,x
COc1ccc(N(C)S(=O)(=O)c2cccc(C(=O)Nc3nnc(C)s3)c2)cc1,0.8%,u,0.0,-26.8%,0.7%[9.24 µM],u
O=C(NC1CCCC1)C(C1CC1)n1c(-c2ccccn2)nc2ccccc21 (centres undefined),-7.6%,7.31µM*,-4.9,9.2µM*,-2.2%,x
COc1ccc(OC)c(NC(=O)c2nc(S(=O)(=O)Cc3ccccc3)ncc2Cl)c1,3.66µM*,0.581µM*,-101.7*,0.581µM*,4.61µM*,u
COC(=O)c1[nH]c2ccc(F)cc2c1NC(=O)Nc1ccc(OC)cc1,u,6.51µM*,11.8,u,-25.9%,-3.9%
COc1ccc(N2CCN(C(=O)c3cc4c(-c5ccc(Cl)cc5)nn(C)c4s3)CC2)cc1,5.4%,16.4µM*,5.0,u,-4.9%,-9.4%
O=C(N/N=C/c1ccccc1Cl)c1n[nH]c2c1CCCC2,2.3%,u,-12.2,-26.4%,3.4%,u
COc1ccccc1CC(=O)Nc1cc(S(=O)(=O)N2CCOCC2)ccc1N1CCOCC1,-0.3%,-4.2%,0.0,-21.5%,5.8%[9.24 µM],-10.6%
Nc1c(C(=O)c2ccc(Cl)cc2)sc2nsc(SCCN3CCOCC3)c12,18.7%,9.2µM*,11.2,4.61µM*,14.8%,0.0%
Cc1ccc(S(=O)(=O)N2CCCCC2CCNC(=O)C(=O)NCC2CCCO2)cc1 (centres undefined),-0.8%,-22.6%,u,u,-1.3%,4.1%
CCCCCCCCCCCCCCCC(C)C1=NCCN1 (centres undefined),x,0.9%,x,u,x,x
CCOc1ccc(CCN2C(=S)N([C@@H](Cc3ccccc3)CN3CCC[C@@H]3CN3C(=S)NC[C@@H]3Cc3ccc(O)cc3)C[C@@H]2CC(C)C)cc1,-19.5%,9.2µM*,-19.9,9.2µM*,-16.1%,x
SMILES,HT1080 IDH1KD tx,TDP1 cell noCPT,IL-1B inflam inh,TDP1 cell CPT,HT1080-NT tox,ELG1 DNA repair
CCN(CC)S(=O)(=O)c1ccc(NC(=O)c2cccs2)cc1,-2.5%,u,-52.3*,-9.2%,-1.4%,-9.4%
CCn1cc(CN2CCC(C(=O)Nc3ccc(Oc4ccccc4F)cc3)CC2)c(C)n1,u,25.9µM*,i,u,-13.0%,-26.3%
O=C(COc1ccc2ccccc2c1)Nc1ccncc1,-26.4%,16.4µM*,-0.4,u,-16.1%,7.5%
COC(=O)CS(=O)(=O)c1nnc([C@H](Cc2ccccc2)NC(=O)OC(C)(C)C)o1,u,1.64µM*,-101.5*,1.46µM*,u,u
N#Cc1ccc(N[C@@H]2CCN3C(=O)c4ccccc4[C@@H]3C[C@H]2O)cc1,2.1%,-14.0%,14.7,-11.7%,-1.8%,-16.4%
O=C(CSc1nnc(Nc2ccccc2)s1)NC1CC1,0.7%,u,-1.7,-3.1%,-1.7%,20.6%
Cc1ccc2c(c1)C(=O)C(=O)N2CCCOc1ccccc1C,-28.8%,2.91µM*,u,3.26µM*,u,12.2%
COc1cccc(OC(=O)CSc2nnc(-c3cccs3)o2)c1,x,3.7%,x,8.3%,x,x
Cc1ccc(Nc2nc(CSc3nnc(-c4ccc(F)cc4)n3C)cs2)cc1,2.6%,u,0.0,14.6µM*,1.0%,u
CCc1nnc(NS(=O)(=O)c2ccc(NC(=O)c3ccccc3OC)cc2)s1,2.2%,0.8%,16.4,-4.9%,10.7%,16.2%
COc1cccc(-c2nc(SCc3ccc(C)cc3)n3[nH]c(=O)cc3n2)c1,x,16.4µM*,x,18.4µM*,x,x
CCNc1ncnc2[nH]ncc12,0.6%,-1.4%,4.2,6.0%,0.0%,x
CN1CCN(C(=S)C(=O)Nc2ccc(Br)cc2)CC1,0.8%,u,12.1,13µM*,4.5%,-2.0%

# Bioassay records as filed in PubChem BioAssay.
